# Assay outcomes (PubChem BioAssay)
# Compounds with a hit are over-represented: about 10% of the library has one in this group of screens.
# G9a inh – inhibitors of human histone lysine methyltransferase G9a. Q96KQ7. G9a H3K9 monomethylation, AlphaScreen, 2 h. hit rate 8.8% among 350,000. Potency, µM (top dose mostly 102 µM), without a hit: at the highest dose activity, negative = inhibition, usual class: inhibitors; also: potency is read from the fitted curve at half-maximal effect; % is scaled to controls: 0 for no effect and ±100 for the full control effect; nearly all actives have a fitted effect of over 75% in size
#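 Methyltransferase reactions run at room temperature for 2 h (20 nM enzyme, 500 nM biotin-H3K9 peptide, 20 uM SAM) after a 15 min compound preincubation; product detected by AlphaScreen beads and anti-H3K9me1 antibody.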
# BAZ2B inh – blocks human BAZ2B; Q9UIF8; hit rate 4.4% among 360,000; Potency, µM (doses to about 114 µM), for the others: at the highest dose activity change, negative = inhibition, actives largely listed as inhibitors; AlphaScreen BAZ2B-H3K14Ac peptide displacement; AID 504333; also: potency is read from the fitted curve at half-maximal effect; % is scaled to controls: 0 for no effect and ±100 for the full control effect; nearly all actives have a fitted effect of over 60% in size
#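 Complex of BAZ2B and biotin-H3K14Ac (50 nM apiece) forms over 30 min at RT, then faces library compounds up to 110 uM for another 30 min; AlphaScreen beads added, 20 min dark incubation, luminescence read.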
# HP1b chromo inh – inhibitors of HP1-beta chromodomain binding to methylated histone tails; P83916; AlphaScreen HP1-beta / biotin-H3K9me3 peptide binding; Potency, µM (titrated, usually from 114 µM), for inactives: top-dose activity change, negative = inhibition, usual class: inhibitors; hit rate 0.56% among 390,000; AID 540317; also: potency is read from the fitted curve at half-maximal effect; nearly all actives have a fitted effect of over 70% in size
#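 HP1-beta protein (50 nM final) preincubated 30 min at room temperature with biotinylated H3(1-18)K9me3 peptide (50 nM) in PBS pH 7.4, 0.01% Tween-20, then compound added for 30 min. AlphaScreen streptavidin donor/nickel chelate acceptor beads (10 ug/mL final), 30 min dark, luminescence read.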
# JMJD2A Tudor inh – JMJD2A Tudor domain (human) inhibition; AlphaScreen JMJD2A-Tudor / H3K4me3 peptide binding; hit rate 4.4% among 390,000; Potency, µM (top dose mostly 114 µM), for inactives: at the top dose activity change, negative = inhibition, most hits filed as inhibitors; O75164; also: potency is read from the fitted curve at half-maximal effect; % is scaled to controls: 0 for no effect and ±100 for the full control effect; nearly all actives have a fitted effect of over 50% in size
# CtBP-E1A inh – blocks the CtBP interaction with E1A. AlphaScreen GST-E1A/His-CtBP binding, 1536-well; hits give low values. activity change, % (no concentration beside the values). hit rate 0.49% among 340,000; in the data active = activity change below about -65%; inconclusive = mostly about -30% to -63%; also: % is scaled to controls: 0 for no effect and ±100 for the full control effect
#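 Steps: dispense buffer (Tris pH 8.0, NaCl 300 mM, TCEP 1 mM, BSA, Tween 20); add 5X protein mix (GST-E1A, His-CtBP, 125 nM each); pin 23 nL compound; 2 h at 37 °C, dark; add 5X beads (50 ug/mL); 1 h; read.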
# Six1-Eya2 blk – inhibitors of human Six1/Eya2 interaction | Q15475+O00167 | hit rate 0.56% among 360,000 | activity change, % (test concentration not listed) | AID 651725 | AlphaScreen GST-Six1/His-Eya2 binding, biochemical; hits give low values; in the data active = activity change below about -65%; inconclusive = mostly about -30% to -63%; also: % is scaled to controls: 0 for no effect and ±100 for the full control effect
# Target sequence (O00167 whole entry, looked up): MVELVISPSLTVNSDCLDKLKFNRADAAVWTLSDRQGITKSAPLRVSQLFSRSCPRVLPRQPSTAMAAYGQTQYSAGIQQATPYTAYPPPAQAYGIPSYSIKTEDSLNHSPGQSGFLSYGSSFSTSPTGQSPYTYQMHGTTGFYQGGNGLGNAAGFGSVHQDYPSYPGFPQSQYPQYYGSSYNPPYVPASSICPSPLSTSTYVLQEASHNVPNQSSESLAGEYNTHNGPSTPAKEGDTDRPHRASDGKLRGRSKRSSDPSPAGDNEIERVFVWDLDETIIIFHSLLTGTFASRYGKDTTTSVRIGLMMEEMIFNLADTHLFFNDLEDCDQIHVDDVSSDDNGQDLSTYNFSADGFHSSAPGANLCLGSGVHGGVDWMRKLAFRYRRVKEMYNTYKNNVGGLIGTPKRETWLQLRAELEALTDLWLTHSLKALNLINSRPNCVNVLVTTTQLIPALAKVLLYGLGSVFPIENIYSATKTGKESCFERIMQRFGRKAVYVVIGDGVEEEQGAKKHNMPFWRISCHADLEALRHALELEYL
# Target sequence (Q15475 whole entry, looked up): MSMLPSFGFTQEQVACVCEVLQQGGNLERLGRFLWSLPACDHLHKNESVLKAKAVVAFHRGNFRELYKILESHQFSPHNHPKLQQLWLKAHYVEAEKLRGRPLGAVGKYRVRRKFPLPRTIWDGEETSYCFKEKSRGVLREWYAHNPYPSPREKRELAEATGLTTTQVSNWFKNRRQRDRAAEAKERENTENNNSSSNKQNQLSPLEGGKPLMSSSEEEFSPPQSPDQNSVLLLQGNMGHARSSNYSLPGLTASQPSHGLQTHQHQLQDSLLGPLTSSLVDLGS
#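 GST-Six1 + His-Eya2 (5X stock: 250/500 nM); Tris pH 8.0, 300 mM NaCl, 0.05% BSA, 0.02% Tween 20; GSH donor/Ni acceptor beads; 1 h 37 °C dark; AlphaScreen readout.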
# * = called active by the depositor; ? = inconclusive; . = no result shown; [ ] = another dose, or the depositor's remark. Unless noted, calls follow the shape of the dose curve; as a rule, active = well fitted inhibition curve with a large enough effect; inconclusive = small, poorly fitted or top-dose-only effect; inactive = no such curve, though single readings can be large or run the other way.
SMILES,G9a inh,BAZ2B inh,HP1b chromo inh,JMJD2A Tudor inh,CtBP-E1A inh,Six1-Eya2 blk
Cc1ccc2cc3cc(C(=O)NCCCN4CCCC4)oc3nc2c1,79µM*,-16%,22%,?,-19,-3
CC(C(=O)O)C(=O)O,10µM*,-4%,-18%,79µM*,-7,4
O=C(C[n+]1cccc(C(=O)N/N=C/c2ccc(Br)cc2)c1)c1ccccc1,1.4µM*,-9%,27%,?,.,-8
Cc1cc(C)cc(NC(=O)Nc2nnc(N(C)C3CCCCC3)s2)c1,1%[59 µM],-27%,25%,-16%,.,.
CCCCn1c(SCC(=O)Nc2cc(C)on2)nc2cc(S(N)(=O)=O)ccc21,?,13%,20%,-17%,-11,-1
O=C(C1=NN[C@@H]2C(=O)N(c3cccc(F)c3)C(=O)[C@H]12)c1ccc2ccccc2n1,?,-37%,46%,-26%,-22,3
COc1ccc(C(CC(=O)NCc2ccc(Cl)cc2)N2Cc3ccccc3C2=O)cc1OC (centres undefined),1%[59 µM],-20%,39%,-4%,.,.
Cc1c(P(=S)(c2ccccc2)c2ccccc2)[n+]2ccccc2n1CCCc1ccccc1,.,.,.,-17%,.,.
COc1ccc2c(=O)c3c(=O)n(Cc4ccco4)c(-c4ccc(C)cc4)nc3oc2c1,?,?,9%,89µM*,-2,-22
Cn1c(SCC(=O)N/N=C/C=C\c2ccco2)nc2ccccc21,.,?,?,56µM*,0,-20
CCOc1ccccc1C(=O)N(Cc1ccc(N(C)C)cc1)Cc1ccco1,20µM*,35µM*,?,25µM*,.,.
O=C(O)c1ccc(NC(=S)NC(=O)c2cccnc2)cc1,79µM*,-5%,-16%,-2%,6,5
O=[N+]([O-])c1cc(-c2nnc(Nc3ccc(O)cc3)c3ccccc23)ccc1N1CCOCC1,20µM*,?,?,?,?,?
O=C(NNC(=O)C1CCCCC1)C(=O)NC1CCCCC1,10µM*,1%,9%,?,5,3
CSc1ccc(CNCc2c(C(=O)O)c(C)n(Cc3ccc(F)cc3Cl)c2C)cc1,-1%[59 µM],-33%,-2%,?,.,.
O=C(NCCSc1c[nH]c2ccccc12)c1ccccc1Cl,-43%[59 µM],-17%,21%,-22%,.,.
Cc1ccc(Nc2c(-c3ccccn3)nc3ccc(Br)cn23)cc1,17%[59 µM],-33%,34%,?,.,.
CCOC(=O)CSc1nnc2n(-c3ccccc3)c(=O)c3c4c(sc3n12)CC(C(C)(C)C)CC4 (centres undefined),-37%[59 µM],?,2%,-32%,.,.
Cc1ccc(S(=O)(=O)Nc2cccc(-c3ccc(N4CCCCC4)nn3)c2)s1,-27%[59 µM],-23%,11%[57 µM],-15%,.,.
CS(=O)(=O)/C=C/c1nc(Nc2cc(F)cc(F)c2)c2ncn(CC(F)F)c2n1,.,.,.,-19%,.,.
CCCN(CCC)C(=O)CC(c1ccccc1)c1ccco1 (centres undefined),.,-26%,33%,-6%,0,-17
CN1CCN(CCC(=O)N2c3ccccc3Sc3ccc(Cl)cc32)CC1,?,79µM*,-4%,?,-12,-1
Oc1ccc(Cl)cc1CNc1ccccn1,16%,6%,30%,-15%,0,1
Cc1ccc2ncc(C(=O)Nc3ccc(F)cc3F)c(=O)n2c1,0%[59 µM],0%,25%,-10%,.,.
CN(C)c1ccc(NC(=O)CCN2CCN(c3ccccn3)CC2)cc1,50µM*,-29%,3%,-32%,.,-8
SMILES,G9a inh,BAZ2B inh,HP1b chromo inh,JMJD2A Tudor inh,CtBP-E1A inh,Six1-Eya2 blk
COc1ccc(C(=O)Nc2ccc(S(=O)(=O)N3CCCCC3)cc2)cc1OC,-11%[59 µM],-10%,?,79µM*,?,-25
COc1ccc(OC)c(NS(=O)(=O)c2ccc(N3CCCCS3(=O)=O)cc2)c1,5%[59 µM],-12%,10%,-7%,.,.
NC(=O)C1(S(=O)(=O)c2ccccc2)CCCCC1,-5%[59 µM],-3%,21%,0%,1,3
COc1ccc(-c2nc(C)sc2C)cc1,?,3%,?,32µM*,-7,14
COc1ccc(-c2nc(SCC(=O)NCCCc3ccccc3)n[nH]2)cc1,11%[59 µM],3%,26%[57 µM],-6%,.,.
O=[N+]([O-])c1cccc(CSc2nnc3ccccn23)c1,-6%,1%,20%,-1%,-18,0
CCn1c2ccccc2c2cc(NC(=O)COC(=O)Cc3cn4ccsc4n3)ccc21,-1%,5%,1%,35µM*,-11,-15
OC(COC(c1ccccc1)c1ccccc1)CN1CCN(c2cccc(Cl)c2)CC1 (centres undefined),-23%,-13%,30%,-28%,-12,-13
Cc1ccc(N=Cc2ccc(N(C)C)cc2)cc1,-35%,-6%,6%,-14%,7,3
O=[N+]([O-])c1nn(-c2ccc(Cl)cc2)n(O)c1=NCc1ccccc1Cl,?,?,8%,-30%,-22,-8
Cc1ccccc1Nc1nc(-c2sc(NC(=O)c3ccccc3)nc2C)cs1,35µM*,?,.,.,.,.
O=S(=O)(/N=C/c1ccccc1O)c1cccs1,27%,1%,43%,-13%,1,2
CCC1C(C#N)=C(SCC(N)=O)NC2=C1C(=O)CC(C)(C)C2 (centres undefined),40µM*,1%,-6%,71µM*,6,-5
O=[N+]([O-])c1cc(Cl)c2cccnc2c1O,35µM*,18µM*,?,20µM*,-91*,-81*
Cc1ccc2c(c1C)-c1c(ccc(C)c1C)C(=O)C2=O,.,.,16µM*,50µM*,-2,?
NC(=O)CSc1oc(-c2ccco2)nc1S(=O)(=O)c1ccc(Br)cc1,28µM*,?,25%,-4%,-2,4
O=C(CCc1ccc(O)c(O)c1)N/N=C/c1cc2c(cc1[N+](=O)[O-])OCO2,3.5µM*,45µM*,?,40µM*,-7,-9
